Shown are actives, neighbours in structure and some others; about 1.5% of the full set was active somewhere.
Measles CPE: protection of cells from measles virus; 140,000 compounds, 1.5% hits; Measles virus-infected cells, CPE protection, absorbance; protection (pct of control), % at 4 µM; in the data active = protection mostly above about 24%, no sharp cut-off; inactive = mostly below about 26%
cytoskel mod: modifiers of cytoskeleton assembly; HUVEC TNFa F-actin phalloidin imaging, high content; inhibition, % at 2 µM; 91,000 compounds, 0.18% hits;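 active = inhibition above the batch mean plus 3 SD and confirmed as a hit by visual image inspection, cut at about 30% in these data, passing the limit was not always enough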
Hits are given with their value; . = inactive; / = no result shown.

SMILES	Measles CPE	cytoskel mod
COC(=O)c1cn(C(=O)OC)c2ccccc12	49	.
C=CCn1c(SCc2ccccc2)nnc1-c1cccnc1	.	.
Cc1c(/C=N/NC(=O)C(NC(=O)c2ccc3c(c2)OCO3)C(C)C)c2ccccc2n1C (stereo unspecified)	.	/
CC(C)(C)n1nc2c(c1NC(=O)c1ccc(S(=O)(=O)N3CCCCC3)cc1)CS(=O)C2 (stereo unspecified)	44	.
Cc1ccccc1CSc1nccn1-c1ccccc1	.	.
Nc1ccc(C2(c3ccc(N)cc3)C(=O)Nc3ccccc32)cc1	.	.
NC(=S)Cc1nc2n(n1)Cc1ccccc1-2	50	.
COc1ccc(CCC(=O)NCCCNC(=O)CCc2ccc(OC)cc2)cc1	.	/
CC(C)(C)NC(=O)COc1ccc(-c2ccccc2)cc1	.	.
O=C(O)c1ccc(S(=O)(=O)Cc2ccccc2)cc1	.	.
CCc1cccc(CC)c1N(COC)C(=O)Cn1ccccc1=N	.	79
C=C(Cl)COc1ccc2c(C)cc(=O)oc2c1	.	.
COc1ccc(N2C(=O)CC(NCc3ccncc3)C2=O)cc1 (stereo unspecified)	45	/
CCc1cc(-c2[nH]ncc2-c2ccc3c(c2)OCO3)c(O)cc1O	84	/
COC(=O)c1cc(Oc2ccc(C(=O)OC)cc2N)cc(C(=O)OC)c1	.	.
CCOc1ccc(-n2nc3c(=O)n(CCN4CCCCC4)nc(C)c3c2C)cc1	.	/
CSc1nnc(-c2sc3cc(C(F)(F)F)cnc3c2-c2ccccc2)n1C	.	.
Cc1noc(C)c1COC(=O)[C@H](C)NS(=O)(=O)c1ccc(Cl)c(Cl)c1	.	/
COc1cccc(C(=O)N(Cc2cc3cc(C)ccc3[nH]c2=O)C(C)C)c1	.	.
O=C(c1ccc(S(=O)(=O)N2CCCCC2)cc1)N1CCCc2ccccc21	.	.
O/N=C\c1ccc(-c2ccccc2)o1	31.5	/
CC(C)C1N=C2c3ccccc3N=C(SCC(=O)NCCc3ccc(S(N)(=O)=O)cc3)N2C1=O (stereo unspecified)	43	/
C/C(=N/N1CCN(c2ccccn2)CC1)c1cccc([N+](=O)[O-])c1	.	/
CCOC(=O)Cn1c2ccccc2c2nc3ccccc3nc21	46	.
Cc1cc(NC(=O)Cn2c(C)nc3ccccc3c2=O)ccc1Br	.	.
SMILES	Measles CPE	cytoskel mod
Cc1c(C(=O)N2CCN(C)CC2)oc2c1C(=O)CC(C)(C)C2	.	.
O=C(/C=C/c1ccccc1)NC(NC(=S)Nc1cccc(O)c1)C(Cl)(Cl)Cl (stereo unspecified)	.	/
Cc1ccc(C(=O)O)cc1N=Cc1cc(Br)cc(Br)c1O	.	/
COc1ccccc1CNC(=O)C1(c2ccc(Cl)cc2)CC1	.	/
CCCN(CCC)C(=O)Cn1c(=O)n(CCCCC(=O)NC2CCCC2)c(=O)c2ccccc21	.	.
N#Cc1ccccc1Cn1cc(/C=C/[N+](=O)[O-])c2ccccc21	.	/
COCCN1C(=O)c2ccc(C(=O)Nc3nccs3)cc2C1=O	30	.
COc1cc(OC)cc(C(=O)N(Cc2cc3cc(C)ccc3[nH]c2=O)C(C)C)c1	44	.
CCOC(=O)C1CCN(C(c2cc(OC)c(OC)c(OC)c2)c2sc3nc(C)nn3c2O)CC1 (stereo unspecified)	.	/
CCCNC(=O)C(Sc1ccccc1)c1ccccc1 (stereo unspecified)	.	/
CC1=C(C(N)=O)C(c2ccc(Cl)cc2Cl)n2ncnc2N1 (stereo unspecified)	.	.
O=C(O)CC(NC(=O)c1sc2ccccc2c1Cl)c1ccc(F)cc1 (stereo unspecified)	.	/
CCC(C)Oc1cccc(OCCCCN2C(=O)NC(C)(C)C2=O)c1 (stereo unspecified)	.	100.0
COC(=O)C1CCN(C(c2cc(OC)c(OC)c(OC)c2)c2sc3nc(C)nn3c2O)CC1 (stereo unspecified)	34	/
CCn1c(CSCc2ccc(F)cc2)nnc1SCC(=O)N1CCN(c2ccccc2)CC1	.	.
CC1(C)CC(CC(=O)O)(c2ccc(F)cc2)CCO1 (stereo unspecified)	.	.
Cc1c(-c2ccccc2)nc2ccccc2c1C(=O)NCc1cccs1	.	/
COc1cc(C2C=C(C34CC5CC(CC(C5)C3)C4)NC(=S)N2)cc(OC)c1OC (stereo unspecified)	.	.
O=C1CCCC(=O)C1=C1SCCS1	.	/
COc1ccc(OC)c(CN2C(=O)c3ccccc3C2C(=O)NCc2cccnc2)c1 (stereo unspecified)	.	/
Cc1ccc(S(=O)(=O)CC2CSc3nc4ccccc4n32)cc1 (stereo unspecified)	.	/
COC(=O)c1c(NC(=O)CN2CCN(c3ccccc3)CC2)c2c(C)cccc2n1C	42	.
C=CCn1c(SCc2nc(N)nc(N(C)C)n2)nnc1-c1cccnc1	36	.
CC1CCCC(C)N1C(=O)COC(=O)C(Cc1ccccc1)NC(=O)c1cccs1 (stereo unspecified)	.	/
O=C(/C=C/c1ccc2c(c1)OCO2)NCCSCc1c(Cl)cccc1Cl	.	/
SMILES	Measles CPE	cytoskel mod
Cc1cccc(NC(=S)NCCN2CCOCC2)c1C	39	/
CN(C(=O)c1ccc(C(=O)N(C)C2CCCCC2)cc1)C1CCCCC1	/	.
CCC(C)/C(C)=N/NC(=O)c1cn(-c2ccccc2)nc1-c1ccccc1 (stereo unspecified)	.	/
CCOc1ccc(N2C(=O)Nc3ccccc3C2(O)C(=O)NCc2ccc3c(c2)OCO3)cc1 (stereo unspecified)	.	.
CCCC(=O)OCCn1c(Br)nc2c1c(=O)[nH]c(=O)n2C	35	.
CCN(c1ccccc1)S(=O)(=O)c1ccc(Cl)c(NC(=O)CSc2nncs2)c1	.	/
O=C(NC1CCCCCC1)C1CCN(c2nc3ccccc3o2)CC1	32	.
CN1CCN(c2nc(-c3ccccc3)c3cc(Cl)ccc3n2)CC1	.	.
CC(C)OCCCNC(=O)c1ccc2c(c1)ncn2C1CCCC1	.	/
CN1CC2([N+](=O)[O-])CC=C(Oc3ccccc3)C([N+](=O)[O-])(C1)C2 (stereo unspecified)	30	.
O=C(/C=C/c1ccccc1)Nn1c(-c2cccc([N+](=O)[O-])c2)nc2ccccc2c1=O	.	/
Cc1ccc(NC(=O)C2Cc3ccccc3CN2C(=O)c2ccccc2)cc1Cl (stereo unspecified)	.	/
O=C(NCc1ccc(Cl)cc1)C(=O)NCC1OCCN1C(=O)c1cccs1 (stereo unspecified)	.	/
O/N=C/c1ccc(-c2cc(Cl)ccc2Cl)o1	42.6	/
CCCCOc1ccc(C(=O)O)cc1	.	.
Cc1cccc(/C(N)=N/OC(=O)COc2ccc(Cl)c(C)c2)c1	23	/
CCC1(C)Cc2c(sc3c2c(=O)n(-c2ccccc2)c(=O)n3C)CO1 (stereo unspecified)	.	.
Cc1ccc(S(=O)(=O)Nc2ccc(NC(=O)CN3CCCCC3)cc2)cc1	.	.
Cc1noc(C)c1COC(=O)COc1ccc2c(C)cc(=O)oc2c1	39.3	.
COc1cccc(/C=N/NC(=O)c2ccc([N+](=O)[O-])cc2Cl)c1O	.	/
Cc1csc(C(=O)O)c1-n1cccc1	.	.
CCCCNC(=O)OC(C)CNC(=O)Oc1cccc(C)c1 (stereo unspecified)	42.6	/
CCn1cc(/C=N\NC(=O)c2ccc(F)cc2)cn1	28.7	/
CS(=O)(=O)Nc1ccccc1C(=O)O	51	/
Cc1ccc(S(=O)(=O)N2CCN(C(=O)c3ccccc3)CC2)cc1	.	.
SMILES	Measles CPE	cytoskel mod
O=C(O)c1ccc(NC(=S)NC2CCCCC2)cc1	.	/
C/C(=N\NC(=O)c1ccc(CSc2cccc3cccnc23)cc1)C1CCCCC1	.	/
CCOC(=O)c1[nH]c2ccc(Br)cc2c1NC(=O)CCN1CCCC(C)(C)C1	.	/
O=C(COC(=O)c1ccccc1Nc1cccc(C(F)(F)F)c1)NCc1ccco1	.	.
COc1ccc(NC(=S)NCCCN2CCN(C3CCCCC3)CC2)cc1	.	/
C=CCC1(O)C(=O)N2C(=C1C(=O)OCC)c1ccc3ccccc3c1CC2(C)C (stereo unspecified)	61	.
